Inconclusive results are not listed. Entries that show only a call come without a potency. Activity calls are given as the source filed them. Calls follow the shape of the dose curve; as a rule, active = well fitted inhibition curve with a large enough effect; inconclusive = small, poorly fitted or top-dose-only effect; inactive = no such curve, though single readings can be large or run the other way.
What follows are compounds tested against Tyrosine-protein kinase Yes (Homo sapiens) (UniProt P07947) (assay: qHTS for small molecule inhibitors of Yes1 kinase: Primary Screen (AID 686947; also: nearly all actives have a fitted effect of over 60% in size)). Conditions: Yes1 kinase biochemical qHTS inhibition; series mostly up to 76.9 µM.
Tyrosine-protein kinase Yes (Homo sapiens), sequence (P07947 whole entry, looked up): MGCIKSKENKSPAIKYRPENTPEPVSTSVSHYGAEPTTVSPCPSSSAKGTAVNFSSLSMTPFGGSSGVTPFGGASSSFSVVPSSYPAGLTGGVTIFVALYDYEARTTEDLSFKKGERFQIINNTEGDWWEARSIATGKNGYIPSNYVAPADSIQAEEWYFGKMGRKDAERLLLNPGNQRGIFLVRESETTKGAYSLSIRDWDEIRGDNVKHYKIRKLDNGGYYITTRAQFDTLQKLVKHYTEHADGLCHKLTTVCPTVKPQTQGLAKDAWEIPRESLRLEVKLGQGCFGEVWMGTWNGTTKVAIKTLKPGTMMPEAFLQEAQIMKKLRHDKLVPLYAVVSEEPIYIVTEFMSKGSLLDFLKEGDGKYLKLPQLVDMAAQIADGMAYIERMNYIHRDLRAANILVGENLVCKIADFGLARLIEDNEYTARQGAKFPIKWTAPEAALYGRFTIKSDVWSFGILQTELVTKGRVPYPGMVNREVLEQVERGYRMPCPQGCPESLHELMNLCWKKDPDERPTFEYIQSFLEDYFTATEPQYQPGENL
In short: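 ADP-Glo luminescence reports ADP formed by 4 nM Yes1 phosphorylating poly(E4Y) (0.3 mg/mL) with 0.1 mM ATP for 60 min at room temperature, following 20 min compound preincubation; normalised between DMSO wells with and without enzyme.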
Potency is read from the fitted curve at half-maximal effect.

| SMILES | Potency |
| --- | --- |
| Cc1cccc(-c2[nH]c(C(C)(C)C)nc2-c2ccc3nccnc3c2)n1 | 688 nM (active) |
| O=S(=O)(N=Cc1c(O)ccc2ccccc12)c1cccs1 | inactive |
| N#Cc1ccc(C(c2ccc(C#N)cc2)n2cncn2)cc1 | inactive |
| CNC(=O)c1ccc(N2C(=S)N(c3ccc(C#N)c(C(F)(F)F)c3)C(=O)C2(C)C)cc1F | inactive |
| O=C(Nc1cccnc1)N1CCC(Cc2cccc(Oc3ccc(C(F)(F)F)cn3)c2)CC1 | inactive |
| C[C@H](NC(=O)Cc1cc(F)cc(F)c1)C(=O)N[C@@H]1C(=O)N(C)c2ccccc2-c2ccccc21 | inactive |
| COc1ccc(C2=N[C@H](c3ccc(Cl)cc3)[C@H](c3ccc(Cl)cc3)N2C(=O)N2CCNC(=O)C2)c(OC(C)C)c1 | 12200 nM (active) |
| Cc1c(CN2CCN(C(=O)C(C)C)CC2)sc2c(N3CCOCC3)nc(-c3cnc(N)nc3)nc12 | 244 nM (active) |
| Cc1cc(SCc2sc(-c3ccc(C(F)(F)F)cc3)nc2C)ccc1OCC(=O)O | inactive |
| Cn1cnc2c(F)c(Nc3ccc(Br)cc3Cl)c(C(=O)NOCCO)cc21 | inactive |
| Cc1oncc1C(=O)Nc1ccc(C(F)(F)F)cc1 | inactive |
| Cc1ccccc1C(C(=O)NC1CCCC1)N(C(=O)Cn1cnc2ccccc21)c1cccc(F)c1 (stereo not drawn) | inactive |
| O=C(OCC#CCSc1nnc(-c2ccc3ccccc3c2)o1)c1cc2ccccc2s1 | inactive |
| Cc1cc(Nc2nc(N[C@@H](C)c3ncc(F)cn3)ncc2Cl)n[nH]1 | 772 nM (active) |
| Oc1cccc(-c2nc(N3CCOCC3)c3oc4ncccc4c3n2)c1 | inactive |
| OC[C@H](Cc1ccccc1)Nc1nc(Oc2ccc3c(c2)CCC3)nc2c1ncn2Cc1ccc(-c2ccccc2)cc1 | inactive |
| COCCNCCCn1c(C(=O)CF)c(-c2ccc(C)cc2)c2c(N)ncnc21 | inactive |

| SMILES | Potency |
| --- | --- |
| Nc1nccc(-c2ccc3noc(-c4ccc(Cl)cc4)c3c2)n1 | inactive |
| CCOc1cc(C(=O)Nc2ccc(Cl)c(-c3nc4ccccc4[nH]3)c2)cc(OCC)c1OCC | inactive |
| CC[C@H](Nc1ncnc2nc[nH]c12)c1nc2cccc(F)c2c(=O)n1-c1ccccc1 | inactive |
| Cc1cnc(Nc2ccc(OCCN3CCCC3)cc2)nc1Nc1cccc(S(=O)(=O)NC(C)(C)C)c1 | inactive |
| O=c1ncn2nc(Sc3ccc(F)cc3F)ccc2c1-c1c(Cl)cccc1Cl | inactive |
| COc1ccc(-c2oc3cc(OC)ccc3c2C(=O)c2ccc(C#N)cc2)cc1 | inactive |
| CCOc1ccc(Cc2cc([C@@H]3O[C@H](CO)[C@@H](O)[C@H](O)[C@@H]3O)ccc2Cl)cc1 | inactive |
| COc1ccc(-c2ccc3c(N4CCOCC4)nc(N4C[C@@H](C)O[C@@H](C)C4)nc3n2)cc1CO | inactive |
| CN[C@@H](C)C(=O)N[C@H]1CCCC[C@H]2CC[C@@H](C(=O)N[C@@H](c3ccccc3)c3cn(CCCCc4ccc(CCCCn5cc([C@@H](NC(=O)[C@@H]6CC[C@@H]7CCCC[C@H](NC(=O)[C@H](C)NC)C(=O)N76)c6ccccc6)nn5)cc4)nn3)N2C1=O | inactive |
| Fc1ccc(Cl)cc1-c1nc(Nc2ccncc2)c2nccnc2n1 | inactive |
| O=C(O)[C@@H](c1ccc(OCc2ccc3ccccc3n2)cc1)C1CCCC1 | inactive |
| CCCc1nc2c(C)cc(-c3nc4ccccc4n3C)cc2n1Cc1ccc(-c2ccccc2C(=O)O)cc1 | inactive |
| COc1cc2nccc(Oc3ccc(NC(=O)NC4CC4)c(Cl)c3)c2cc1C(N)=O | 3450 nM (active) |
| CNCc1ccc(-c2[nH]c3cc(F)cc4c3c2CCNC4=O)cc1 | 308 nM (active) |
| CCC(C)N(C)C(=O)c1cc2ccccc2c(-c2ccccc2Cl)n1 (stereo not drawn) | inactive |
| O=C(C=Cc1ccc(/C=C/C(=O)Nc2ccc(C3=NCCN3)cc2)cc1)Nc1ccc(C2=NCCN2)cc1 | inactive |

Source: PubChem BioAssay (NCATS)
